Molecules are shown by their SMILES. The list shows a part of the results. A number with no mark means an inactive call. The rule behind the calls is not given here.

The assay in a line: H2O2 production by redox-active compounds – biochemical, artefact control for Plk1 PBD inhibitor project, dose response (AID 876). Conditions: redox cycling H2O2 generation, DTT, counter-screen. In general terms: A counterscreen serves to expose hits that act by an unwanted route or on another target.
For orientation: EC50 means the concentration needed to bring the measured effect to its halfway point. With `CCOC(=O)c1cc2n(c1N)-c1ccccc1C2=O`, the EC50 is > 50 µM. For `CC1(C)CC(=O)C=C(NCc2ccncc2)C1` the value was > 50 µM; for `Oc1ccc2ccc3cccc[n+]3c2c1`, > 50 µM; for `O=C(NCCc1ccccc1)/C(=C\c1ccc([N+](=O)[O-])cc1)NC(=O)c1ccccc1`, > 50 µM.

`COc1ccc(Nc2oc(-c3ccccc3Cl)nc2C#N)cc1`: the EC50 is > 50 µM.

For the origin of these results see PubChem BioAssay AID876 (University of Pittsburgh Molecular Library Screening Center, 2007).
